# From PubChem BioAssay AID449762 (Southern Research Specialized Biocontainment Screening …, 2010)
# Screen size: about 330,000 compounds; about 1,900 (0.58%) were called active. Roughly 4% stayed inconclusive and do not appear here. Only a sample is shown. Results with a measured potency or affinity are listed apart. Values without a mark were called inactive. No stated cut-off is given here; in the data, inconclusive means inhibition above about 70% without an active follow-up result; inactive means below that.
# Test: M. tuberculosis growth inhibition, HTS (AID 449762);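 further: bacterial growth assessed after seven days of incubation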
# Conditions: M. tuberculosis H37Rv growth inhibition, 7H9 media; at 25 µM; hits give high values
row,Structure (SMILES),inhibition
1,CCOC(=O)c1[nH]c2cc(OC)c(OC)cc2c1NC(=O)CN1CCN(c2ccc(OC)cc2)C(C)C1 (configuration not stated),-2.17%
2,COC(=O)c1[nH]c2cccc(OC)c2c1NC(=O)CN1CCN(c2cccc(OC)c2)C(C)C1 (configuration not stated),52.6%
3,O=C(c1cc2ccccc2oc1=O)N1CCN(Cc2ccc3c(c2)OCO3)CC1,-3.79%
4,C=C(c1ccccc1O)n1ccnc1,0.25%
5,O=C(COc1ccccc1)NNC(=S)NC(=O)c1ccc(Cl)cc1Cl,55.5%
6,Cc1cccc(C(=O)NNC(=O)c2cccc(C)c2)c1,-16.6%
7,Cc1cccc(C(=O)NNC(=O)c2ccccc2)c1,-6.62%
8,O=C(COc1ccccc1)NNC(=S)NC(=O)c1ccccc1,56.3%
9,O=C(c1cc(Br)c(Br)s1)N1CCN(C/C=C/c2ccccc2)CC1,-4.13%
10,OCCOCCn1c(C2CCCN2c2nc(-c3ccc(F)cc3)cs2)nc2cc(C(F)(F)F)ccc21 (configuration not stated),2.16%
11,CCOc1ccc(-n2nnc3c(=O)n(C/C=C/c4ccccc4)cnc32)cc1,-10.8%
12,CC(=O)Nc1ccc(C(=O)CN2C(=O)NC3(CCCCCC3)C2=O)c(F)c1,-9.64%
13,CC(C)c1ccc(OC(=O)c2cccc(S(=O)(=O)N3CCN(C)CC3)c2)cc1,10.8%
14,CC1(C)N=C(N)N=C(N)N1c1cccc(CN)c1,-3.4%
15,Nc1ccc(Br)cc1Br,-6.59%
16,Brc1ccc2ncc(Br)cc2c1,2.82%
17,COC(=O)C1CCN(C(=O)/C=C/c2ccccc2)CC1,-5.05%
18,Cc1nn(Cc2ccccc2)c(C)c1CNC(=O)[C@H](C)N=C1NS(=O)(=O)c2ccccc21,6.6%
19,Cc1cccc(-n2cc(CNCCN3CCOC3=O)c(-c3cccc(F)c3)n2)c1,1.99%
20,O=C1CC2(CCCCC2)Oc2ccc(F)cc21,-0.1%
21,CCN(Cc1ccccc1)c1ccc(/C=N/NC(=S)NC(C)C)cc1,10.7%

row,Structure (SMILES),inhibition
1,NC(N)=N/N=C/c1ccccc1,-2.68%
2,NC(N)=N/N=C/c1ccc(Br)cc1,10.5%
3,CCN(Cc1ccccc1)c1ccc(/C=N/N2CCOCC2)cc1,11.3%
4,COc1ccc(-c2oc3cccnc3c2C#CCO)cc1,5.48%
5,CC(=O)N/C(=C\c1ccccc1)C(=O)N1CCOCC1,-6.38%
6,CN(C)CCCN1c2ccc([N+](=O)[O-])cc2CCc2cc([N+](=O)[O-])ccc21,-1.94%
7,CCOc1cc(/C=C\[N+](=O)[O-])ccc1OCC(=O)N1CCOCC1,3.95%
8,COc1cc(/C=C/c2cccc[n+]2C)ccc1OCC(=O)Nc1ccccc1C,-9.56%
9,COc1cccc(C(=O)c2c[nH]c(C(=O)NCCCN(C)C)c2)c1,-4.05%
10,COCCn1c(CN2CCN(C(=O)c3ccco3)CC2)nc2c1c(=O)n(C)c(=O)n2C,13%
11,CC(=O)c1ccc(OC(=O)COc2ccccc2)cc1,-5.04%
12,NS(=O)(=O)c1ccc(NC(=O)CSc2ncnc3ccccc23)cc1,0.11%
13,O=C(CSc1nnc(NC2CCCCC2)s1)Nc1ccc2c(c1)C(=O)c1ccccc1C2=O,4.12%
14,CC(Sc1nnc(NC2CC2)s1)C(=O)Nc1ccc(S(N)(=O)=O)cc1 (configuration not stated),8.95%
15,CCN1CCN(c2nc3c(c(=O)[nH]c(=O)n3C)n2CCCc2ccccc2)CC1,-0.19%
16,COc1cc(C(C)=O)ccc1OCC(O)CN1CCN(S(=O)(=O)c2ccccc2)CC1 (configuration not stated),-10.5%
17,CCOC(=O)c1cc(C)nc(SC)c1C#N,6.64%
18,C#CCSc1nc(C)cc(C(=O)OCC)c1C#N,1.67%
19,CCOC(=O)[C@@H]1[C@H]2COc3ccc(Br)cc3[C@@H]2N2C(=O)N(c3ccc(C)cc3)C(=O)[C@@]12C,-3.24%
20,CN(Cc1cnn(C)c1)C(=O)CC1C(=O)NCCN1Cc1cccc(Oc2ccccc2)c1 (configuration not stated),3.24%
21,Cc1sc2nc(C(C)C)nc(SCC(=O)NC3CC3)c2c1C,0.27%

row,Structure (SMILES),inhibition
1,Cc1c(C(=O)CN2CCCC(C)(C)C2)c2ccccc2n1C,5.6%
2,COc1cc(CNCCCN2CCOCC2)ccc1OCC(=O)Nc1cccc(C(F)(F)F)c1,0.14%
3,CCOc1cc(CNCCCN2CCOCC2)ccc1OCC(=O)Nc1cccc2ccccc12,6.81%
4,Cc1ccc(S(=O)(=O)N2CCOCC2)c(C)c1NS(C)(=O)=O,-0.81%
5,CCN(C(=O)COc1cc(OC)ccc1C(C)=O)C1CCS(=O)(=O)C1 (configuration not stated),0.77%
6,CCc1noc(C)c1C(=O)NNC(=O)COc1cc(C)ccc1C,0.9%
7,Cc1ccc(NC(=O)CCS(=O)(=O)c2cccc3nonc23)cc1,13.6%
8,CCc1cccc(NC(=O)CCS(=O)(=O)c2cccc3nonc23)c1,57.8%
9,O=c1c(/C=N/OCc2ccc(Cl)cc2Cl)c[nH]n1-c1cccc(Cl)n1,34.5%
10,O=c1c(C=Nc2ccc(Cl)cc2)c[nH]n1-c1cccc(Cl)n1,0.34%
11,Cc1nc2c(C(F)(F)F)cccc2c2c1CCS2,0.87%
12,Cc1cccc(NC(=O)C2CCCN(S(=O)(=O)c3c(C)nn(C)c3C)C2)c1 (configuration not stated),-8.6%
13,O=C(Nc1ccccc1)c1ccccc1OS(=O)(=O)c1ccccc1,0.76%
14,O=Cc1ccccc1OS(=O)(=O)c1ccccc1,-6.41%
15,C/C(=N\NC(=O)CN(c1ccccc1)S(C)(=O)=O)c1ccccc1O,-3.69%
16,Cc1cc(OC(C)C(=O)NCC2CCCO2)cc(C)c1Cl (configuration not stated),11.1%
17,CCn1cnc2sc(C(=O)O)c(C)c2c1=O,-6.99%
18,CCn1cnc2sc(C(=O)N3CCN(c4ccc(OC)cc4)CC3)c(C)c2c1=O,-8.96%
19,Cc1ccc(-n2[nH]c(C)c(C=Nc3ccc(S(=O)(=O)Nc4nc(C)cc(C)n4)cc3)c2=O)c(C)c1,-3.23%
20,Cc1[nH]n(-c2ccc(Br)cc2)c(=O)c1C=Nc1ccc(S(=O)(=O)Nc2nccs2)cc1,68.2%
